aSyn UTR act: Activators via SNCA 5'UTR binding, MLPCN | alpha-synuclein 5'UTR reporter, activators screen | activity score, % (tested at 7.5 µM), hits read low | 300,000 compounds, 7.1% hits; in the data active = activity score below about -60%
* marks the source's active call; other numbers are inactive results. A selection follows.

SMILES	aSyn UTR act
CC(=O)Nc1nc(-c2ccc(Cl)cc2)ns1	-206*
Cc1ccc(C(=O)Nc2c3c(nn2C(C)(C)C)CS(=O)(=O)C3)cc1[N+](=O)[O-]	-79*
Cc1cc(C(=O)CN2CC(C)OC(C)C2)c(C)n1-c1ccccc1 (configuration not stated)	-105*
CN(C)/C=N/c1ncc(C(=O)c2ccc3ccccc3c2)s1	-81*
O=C(Cc1ccccc1)c1ccc(Cl)cc1	-73*
CC(=O)c1ccc(NC(=S)NNC(=O)c2ccncc2)cc1	-70*
Fc1ccc(/C=N/NC(=S)Nc2ccc(Cl)cc2)cc1F	-132*
Oc1ccc(Br)cc1C1Nc2ccccc2S1 (configuration not stated)	-84*
C(=N\Nc1nc2ccccc2s1)/c1cccs1	-212*
CCOC(=O)c1sc(NC(=O)C(C)(C)C)cc1C	-166*
Cc1nc2ccccc2c(=O)n1/N=C/c1cn(-c2ccccc2)nc1-c1cccs1	-67*
Cc1ccc2cccc(OCCCOc3ccccc3F)c2n1	-74*
O=S(=O)(/N=C(/Nc1ccccc1)c1ccccc1O)c1ccccc1	-79*
Cc1ccc(C(=O)Nc2ccc(S(=O)(=O)NCc3ccco3)cc2)cc1	-92*
O=C1/C(=C/c2cccnc2)CC/C1=C\c1cccnc1	-65*
FC(F)(F)c1ccc(N/N=C/c2cccnc2)nc1	-115*
O=C(N/N=C/c1ccc([N+](=O)[O-])cc1)c1[nH]ncc1Br	-68*
COc1cc(Cl)ccc1OCc1cc(C(=O)N2C[C@]3(C)C[C@H]2CC(C)(C)C3)no1	-87*
Cc1ccc(NC(=O)c2onc(C)c2Cl)cc1	-151*
COc1ccc(-c2csc(NC(=O)C3=NN(c4ccccc4)C(=O)CC3)n2)cc1	-86*
Cc1ccc(Nc2nnc(-c3ccc4c(c3)OCO4)o2)c(C)c1	-93*
CSc1ccc(/C=N/N2CCN(C)CC2)cc1	-95*
Cc1ccc(-c2nnc(NC(=O)c3ccco3)s2)cc1	-84*
CC(C)C(=O)Nc1cccc(-c2csc(-c3ccccc3)n2)c1	-70*
CC1=NN(c2ccc(C(=O)O)cc2)C(=O)/C1=C/c1ccc(-c2ccccc2F)o1	-88*
SMILES	aSyn UTR act
CCOc1ccc(C(=O)Cc2cc(OC)c(OC)cc2[N+](=O)[O-])cc1	-80*
CCCC(=O)Nc1ccc(NC(=O)c2ccco2)cn1	-93*
Cc1ccc(NC(=O)c2cccc3ccccc23)cc1	-91*
CC(C)[C@@H](CO)NC(=O)c1ccc2c3n(nc2c1)-c1ccc(Cl)cc1CO3	-180*
CCCc1ccc(-c2ccc(F)c(N)c2)nc1	99
CCOC(=O)c1cccc(NC(=O)c2cccs2)c1	-65*
O=C(/C=C/c1ccccc1F)c1ccoc1	-68*
COc1ccc(NC(=S)Nc2ccc(C)c(Cl)c2)cc1OC	-62*
CNC(=S)N/N=C/c1ccc2c(c1)OCCO2	-73*
C=CCN1/C(=C2/SC(=S)N(C)C2=O)Sc2ccccc21	-65*
COc1ccc(/C=C/C(=O)NC(=S)N2CCN(c3ccccn3)CC2)cc1	-122*
CCC(=O)Oc1ccc(NC(=O)CSCc2ccccc2)cc1	-106*
COc1ccc(NC(=O)c2ccccc2)c([N+](=O)[O-])c1	-144*
COc1ccc(NC(=O)c2cccnn2)cc1	-97*
O=C(NN/C(=N/S(=O)(=O)c1ccc(Cl)cc1)c1ccccc1)c1ccc(O)cc1	-112*
Cc1cccc(N/N=C/c2ccccc2O)c1	-182*
CCOc1ccc(OCCOc2ncnc3ccccc23)cc1	-70*
Cc1nc(NC(=O)c2ccccc2)sc1C	-86*
CC(=O)N1CCn2c3ccc(C)cc3c3cccc1c32	-83*
CCN1CCN(Cc2ccc(OCc3ccccc3)cc2)CC1	-77*
CCSc1nnc2ccc(-c3ccc(OC)c(OC)c3)nn12	62
COc1ccc2cc(CCNC(=O)c3cccs3)c(=O)[nH]c2c1	-138*
Cn1ncc2cc(NC(=S)NC(=O)c3ccccc3)ccc21	-201*
Cc1ccc(-c2nnc(SCC(=O)Nc3ccccc3F)o2)cc1	92
Nc1nnnn1/N=C/c1ccc(N2CCCCC2)c([N+](=O)[O-])c1	-64*
SMILES	aSyn UTR act
COc1ccc(/C=C/C(=O)NC2CCCCCC2)cc1S(=O)(=O)N1CCOCC1	-75*
Cn1c(=O)c(C(=O)NC2CCCCCCC2)c(O)c2ccccc21	-166*
Fc1ccc(NC(=S)Nc2ccc3nccnc3c2)cc1	-91*
N#Cc1c(N2CCCC2)nsc1-c1ccccc1	-180*
O=[N+]([O-])c1ccc2nc(/C=C/c3ccc(Cl)cc3)[nH]c2c1	-151*
N/C(=N\OC(=O)Cc1ccccc1)c1cccc(Br)c1	-72*
CCNC(=S)Nc1ccc(N2CCCCC2)cc1	-159*
Cc1[nH]n(-c2nc(-c3ccc(Cl)cc3)cs2)c(=O)c1N=Nc1ccc(O)cc1	-118*
CCOC(=O)N1CCN(C(=O)CSCC(=O)Nc2nc(-c3ccc(OC)cc3)cs2)CC1	-97*
COc1ccc2cc3cc(C(=O)N4CC(C)CC(C)C4)oc3nc2c1 (configuration not stated)	-125*
Nc1cccc2c1C(=O)N(C(=O)/C=C/c1cccc(Br)c1)C2=O	-160*
COC(=O)c1c(C)[nH]c(/C=N/Nc2ccccc2)c1C	-71*
CCS(=O)(=O)N1Cc2ccccc2CC1C(=O)Nc1nccs1 (configuration not stated)	-167*
CC(C)(C)C(=O)Nc1ccc(NC(=O)c2ccco2)nc1	102
S=c1nc(-c2ccc(Br)cc2)oc2c1CCCC2	-184*
C/C(=N\NC(=O)c1nnn(-c2nonc2N)c1CN(C)c1ccccc1)c1ccccn1	88
COc1ccc(Cn2c(SCc3cc(C)ccc3C)nc3cc(OC)c(OC)cc3c2=N)cc1	55
c1csc(-c2csc(-c3cccs3)n2)c1	-104*
Cc1cc(N/C=C/C(=O)c2cccs2)ccc1F	-250*
CCN(CC)c1cc(C)c2cc(NC(=O)c3ccccc3OC)ccc2n1	-75*
CCOC(=O)c1ccc(NC(=O)c2nc(S(=O)(=O)Cc3ccccc3)ncc2Cl)cc1	54
COc1ccccc1Nc1nc2ccccc2[nH]1	-120*
COc1ccc(Cn2c(C3CC3)nc3ccc(NC(=O)C4CC4)cc3c2=O)cc1	-280*
CCOc1ccc(N/C=C/C(=O)c2ccccc2)c([N+](=O)[O-])c1	87
Fc1ccc(COc2ccc(-c3nnco3)cc2)c(Cl)c1	-96*
SMILES	aSyn UTR act
C/C(=N\NC(=O)c1cc(C)[nH]n1)c1ccc(-c2ccccc2)cc1	-78*
Cc1ccc2cc3cc(C(=O)N4CC(C)CC(C)C4)oc3nc2c1 (configuration not stated)	-120*
CN(C)CCN(C(=O)c1ccc(N2C(=O)CCC2=O)cc1)c1nc2cc3c(cc2s1)OCCO3	-75*
CC1CCC(NC(=O)c2cc3c(s2)CCCC3)CC1 (configuration not stated)	-116*
CCc1ccc(O)c(-c2cc(C(=O)Nc3cccnc3)[nH]n2)c1	-162*
CCC(C)NC(=O)c1cc(-c2ccc3c(c2)OCO3)on1 (configuration not stated)	-141*
COc1cc(/C=N/OCC(=O)NC2CCCCC2)ccc1OCc1ccccc1	-97*
Oc1c(Br)cc(/C=N/Nc2nncc3ccccc23)cc1Br	-109*
Cc1nn(Cc2c(F)c(F)c(F)c(F)c2F)c(C)c1NC(=O)c1ccc(COc2cc(Cl)ccc2Cl)cc1	-133*
Cc1cc(C)cc(C(=O)NC(=S)Nc2ccc(-c3cc4ccccc4oc3=O)cc2)c1	97

Assay outcomes as filed in PubChem BioAssay.
